Screen size: about 310,000 compounds; about 14,000 (4.5%) showed an effect of 50% or more. The effect is printed as a negative number. This is one part of a sample in which strong results are shown more often than they occur.

The source of these data is paper PMC4336329 (PLoS ONE, 2015).
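Also: peak tail current of the secondary pulse compared with the same well before compound.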

The target of this assay is human ether-à-go-go-related gene (hERG) potassium channel (human, UniProt Q12809). Briefly: primary screen, population patch clamp on CHO cells stably expressing hERG; higher = less effect of the substance.
Sequence of human ether-à-go-go-related gene (hERG) potassium channel (Q12809 whole entry, looked up): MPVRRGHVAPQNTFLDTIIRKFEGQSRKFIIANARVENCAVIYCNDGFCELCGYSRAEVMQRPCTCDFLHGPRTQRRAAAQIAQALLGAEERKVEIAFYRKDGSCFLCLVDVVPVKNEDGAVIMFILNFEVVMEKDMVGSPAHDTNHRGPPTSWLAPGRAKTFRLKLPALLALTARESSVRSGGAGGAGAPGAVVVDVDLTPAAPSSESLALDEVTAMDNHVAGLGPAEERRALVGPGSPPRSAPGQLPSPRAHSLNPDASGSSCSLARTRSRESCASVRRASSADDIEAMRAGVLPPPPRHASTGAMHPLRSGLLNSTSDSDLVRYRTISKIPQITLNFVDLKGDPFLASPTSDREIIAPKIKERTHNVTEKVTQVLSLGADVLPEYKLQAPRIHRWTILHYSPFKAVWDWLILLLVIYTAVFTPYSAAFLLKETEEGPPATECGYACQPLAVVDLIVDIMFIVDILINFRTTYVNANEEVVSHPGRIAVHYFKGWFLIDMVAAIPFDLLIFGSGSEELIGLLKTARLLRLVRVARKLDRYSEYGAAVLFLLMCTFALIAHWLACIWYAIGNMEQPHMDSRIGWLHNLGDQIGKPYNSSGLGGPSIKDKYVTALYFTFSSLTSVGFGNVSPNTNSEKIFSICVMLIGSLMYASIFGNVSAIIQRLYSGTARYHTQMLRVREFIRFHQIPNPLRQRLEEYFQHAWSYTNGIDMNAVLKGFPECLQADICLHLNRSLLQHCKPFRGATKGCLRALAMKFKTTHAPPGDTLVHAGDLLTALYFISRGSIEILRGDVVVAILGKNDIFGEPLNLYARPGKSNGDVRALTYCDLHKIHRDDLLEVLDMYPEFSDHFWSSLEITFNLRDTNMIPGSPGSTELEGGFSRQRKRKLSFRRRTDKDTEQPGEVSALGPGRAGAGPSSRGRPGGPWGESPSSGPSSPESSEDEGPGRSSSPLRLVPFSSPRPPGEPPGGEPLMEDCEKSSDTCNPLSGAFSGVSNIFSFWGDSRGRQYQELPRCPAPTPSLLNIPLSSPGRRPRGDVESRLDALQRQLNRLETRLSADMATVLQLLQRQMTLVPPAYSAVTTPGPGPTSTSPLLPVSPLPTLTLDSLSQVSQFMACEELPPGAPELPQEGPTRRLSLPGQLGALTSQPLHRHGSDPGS
`CC(/C=N/NC(=O)CNc1n[nH]c(=O)[nH]c1=O)c1ccccc1` (stereo not shown): the “hERG current change (%, negative = inhibition) at 10uM” value is 2.52%.
`FC(F)(F)c1ccc2c(c1)ncn2C1CCN(Cc2nnnn2C2CCCCC2)CC1`: the “hERG current change (%, negative = inhibition) at 10uM” value is -59.6%.
In the case of `CNCc1c(OCc2ccc(F)cc2)ccc2ccccc12.Cl`, the “hERG current change (%, negative = inhibition) at 10uM” value is on record as -49.1%.
Consider `O=C(NCC1CCCN1S(=O)(=O)c1cccs1)c1cccc([N+](=O)[O-])c1` (stereo not shown), for which the “hERG current change (%, negative = inhibition) at 10uM” value is recorded as -24.5%.
Next, `CCN(CC)S(=O)(=O)c1cccc(-c2nnc(SCC(N)=O)n2CCc2ccccc2)c1`: -37.3%; `O=C(NCc1cccnc1)c1ccccc1-c1ccccc1`: -0.462%.
Under `CCSc1oc(-c2ccco2)nc1S(=O)(=O)c1ccccc1` stands -12.8%.
As to `O=C(c1cc(S(=O)(=O)N2CCOCC2)ccc1F)N(CCc1ccccc1)Cc1ccccc1`, the “hERG current change (%, negative = inhibition) at 10uM” value is -4.37%.
Consider `CCn1c(=N)n(CCO)c2ccccc21.Cl`, for which the “hERG current change (%, negative = inhibition) at 10uM” value amounted to 5.84%.
Next, `Cc1n[nH]c(C)c1S(=O)(=O)NCCc1ccc(Cl)cc1`: 5%.
Under `COc1ccc(Oc2ccccc2/C=N/O)cc1` stands 4.99%; under `Cl.Cn1c2c(c3ccccc31)CCN1CCC[C@]21c1ccccc1`, -60.7%.
For the compound `C[C@H]1CCC[C@H](O)CCCCCc2cc(O)cc(O)c2C(=O)O1`, the “hERG current change (%, negative = inhibition) at 10uM” value is reported as -51%.
Next, `CCN(CC)CCCN(C(=O)Cn1nnc(-c2ccc(OC)c(OC)c2)n1)C(C(=O)NC(C)(C)C)c1ccc(F)cc1` (stereo not shown): -74.5%; `Cc1sc2ncnc(SCC(=O)N3CCCC3)c2c1C`: 2.1%; `CC1CC(C)CN(CCCNC(=O)C2CCN(c3ncnc4c3sc3cccc(F)c34)CC2)C1` (stereo not shown): -65.8%.
Next, `O=C(CSc1cccc[n+]1[O-])Nc1cccc(S(=O)(=O)NC2=NCCCCC2)c1`: 54.8%; `COc1ccc([C@H]2CC(=O)C=C(c3ccc4c5c(cccc35)CC4)C2)cc1`: 16%; `Cc1nn(-c2ccc([N+](=O)[O-])cc2)c(N)c1-c1ccccc1`: -19.1%.
Regarding `COc1ccc2[nH]c(C)c(CCNCc3cccnc3)c2c1.O=C(O)C(=O)O`, the “hERG current change (%, negative = inhibition) at 10uM” value is -3.77%.
Next, `CCCCNC(=O)c1cc([N+](=O)[O-])[nH]n1`: 19.1%.
Turning to `O=Cc1cn(Cc2ccc(Br)cc2)c2ccccc12`, the “hERG current change (%, negative = inhibition) at 10uM” value was 15%.
Next, `Cc1onc(-c2ccccc2)c1C(=O)N1CCN(S(=O)(=O)c2ccc3c(c2)OCCO3)CC1`: -17.2%.
Under `COc1ccc(C(=O)Nc2ccnn2C2CCN(Cc3ccc4nonc4c3)CC2)cc1` stands -43.1%; under `COc1ccc(N/C=C/C(=O)c2ccc(Cl)cc2)cc1`, -13.7%; under `O=[N+]([O-])c1ccc(Sc2ccc(F)cc2)nc1`, 11.2%.
Next, `COC(=O)c1ccc(N2CCN(S(=O)(=O)c3ccc(C)cc3)CC2)c([N+](=O)[O-])c1`: 4.78%; `O=C(NCC1CCCO1)/C(=C\c1cccc([N+](=O)[O-])c1)NC(=O)c1ccccc1` (stereo not shown): -33%; `Nn1c(SC/C=C/c2ccccc2)nnc1-c1ccncc1`: -8.06%.
Turning to `CN1CCN(C(=O)/C(C#N)=C/c2ccc(F)cc2)CC1.Cl`, the “hERG current change (%, negative = inhibition) at 10uM” value is 6.63%.
Under `CCOC(=O)C(=CNc1ncccc1C)C(=O)OCC` stands 1.51%; under `CCOc1cc(C(=O)Nc2ccc([N+](=O)[O-])cn2)cc(OCC)c1OCC`, -29%; under `Cc1[nH]c2c(C)cccc2c1CN1CCC(CO)(Cc2ccccc2)CC1`, -62.2%.
Under `O=C(O)C(=O)O.O=[N+]([O-])c1cc2c(cc1CNCCc1ccc3c(c1)OCO3)OCO2` stands -61.5%; under `C=CCn1c(=O)c2ccccc2n2c(SCC(N)=O)nnc12`, 2.96%; under `CCCCn1c(N)c(N(CC(C)C)C(=O)c2cc(C)oc2C)c(=O)[nH]c1=O`, 8.94%.
Next, `COc1ccc2[nH]c(C)c(CCNC(=S)Nc3cccc(C)c3C)c2c1`: 15.9%.
With `Cc1cc(C)cc(N(CC(=O)NCc2ccc(F)cc2)C(=O)CCC(=O)Nc2ccccn2)c1`, the “hERG current change (%, negative = inhibition) at 10uM” value was found to be 18.7%.
For `NS(=O)(=O)c1cccc(-n2cnnn2)c1`, the “hERG current change (%, negative = inhibition) at 10uM” value stood at -6.93%.
Next, `COc1ccc(CN(C)CC(=O)Nc2ccccc2C(=O)NC2CC2)cc1OC`: -21.7%; `CCCC(=O)NC(C)c1nc2ccccc2n1C(C)C` (stereo not shown): 8.05%.
Under `CCOC(=O)c1cnc2ccc(OC)cc2c1NCc1ccccc1` stands -65.8%.
Under `Cc1ccc(NS(=O)(=O)c2cccc(C(=O)NCC(c3cccs3)N3CCOCC3)c2)cc1` (stereo not shown) stands -14.3%; under `COc1ccc(-c2cc3c(=O)n(CC(=O)NCCCN4CCN(Cc5ccccc5)CC4)ncn3n2)cc1`, -54.8%; under `O=C(C1CCCN(c2nnc(-n3cccc3)s2)C1)N1CCN(c2ccccc2)CC1` (stereo not shown), -47%.
In the case of `CCN(CC)c1ncnnc1-c1ccccc1`, the “hERG current change (%, negative = inhibition) at 10uM” value is listed as 15.9%.
Under `CCN1CCN(C(c2cccnc2)c2c(NC(=O)c3ccco3)sc(C)c2C)CC1` (stereo not shown) stands -58.4%; under `Cc1ccc(S(=O)(=O)CC(=O)N2CCCCCC2)cc1`, 13.6%.
Next, `O=C(NCCCNC(=O)c1ccc(-c2cccc(Cl)c2)o1)c1cnccn1`: -31.8%; `COc1ccccc1C(=O)O/N=C(\c1ccccc1)c1ccncc1`: -14.4%.
Under `O=C(NCCSCc1ccc(Cl)cc1Cl)c1ccc(CN2CCOCC2)cc1` stands -54.6%.
In the case of `COC(=O)C1=C(c2ccc(F)cc2F)C[C@@H]2CC[C@H]1N2C(=O)NCc1ccc(F)cc1`, the “hERG current change (%, negative = inhibition) at 10uM” value is -46.4%.
Under `COC(=O)c1ccc(N2C(=O)C3CC(C)=C(C)CC3C2=O)cc1` (stereo not shown) stands 3.73%; under `Cc1ccc(CS(=O)Cc2ccc(C(=O)N3CCOCC3)o2)cc1` (stereo not shown), -33.3%.
Under `CCOc1ccc(-c2noc(-c3cccnc3)n2)cc1OCC` stands 13.7%; under `COc1cc(C(=O)NCCSc2ccc(Cl)cc2)cc(OC)c1OC`, -3.08%.
Next, `CCOCCCN(C)C1CCN(C(=O)c2oc3ccccc3c2NC(=O)Cc2cccc([N+](=O)[O-])c2)CC1`: -75.3%; `COCCN=C1Sc2nc3c(C)cccc3cc2CN1Cc1ccco1`: 8.49%; `O=C(NCCCN1CCCC1=O)c1cccc(Oc2ccccc2)c1`: 10.5%.
Consider `CCN(CC)CC#CCC(OC)(c1ccccc1)c1ccccc1.Cl`, for which the “hERG current change (%, negative = inhibition) at 10uM” value is -32.5%.
Next, `Cc1ccc(/C=C(\NC(=O)c2ccccc2)C(=O)NCCN2CCOCC2)o1`: -3.91%.
Under `OCCNc1c2ccccc2nc2ccccc12` stands -31%.
Under `COCCn1nnnc1C(c1ccccc1)N1CCN(C(=O)c2ccco2)CC1.Cl` (stereo not shown) stands 16.7%; under `COCCSc1nc2c(c(=O)[nH]c(=O)n2C)n1Cc1cccc(C)c1`, -45.6%; under `CCCCn1c(N)c(N(CCOC)C(=O)CSCC(=O)Nc2cccc(C)c2)c(=O)[nH]c1=O`, 11.5%.
With `O=C(COc1ccc(Br)cc1)N1CCCCCC1`, the “hERG current change (%, negative = inhibition) at 10uM” value was determined as -22.9%.
Consider `CSCC[C@H](NC(=O)Nc1ccc(S(N)(=O)=O)cc1)C(=O)O`, for which the “hERG current change (%, negative = inhibition) at 10uM” value is 9.48%.
Next, `Cc1cc(/C=C(/C#N)c2nc3ccccc3[nH]2)c(C)n1-c1ccccc1C(=O)O`: 15.8%; `Cc1n[nH]c(C)c1S(=O)(=O)N1CCC(C(=O)N2CCn3c2nc2ccccc23)CC1`: -3.79%.
`O=C(CN1C(=O)C2CC=CCC2C1=O)NCC1COc2ccccc2O1` (stereo not shown): the “hERG current change (%, negative = inhibition) at 10uM” value was found to be 1.42%.
Under `O=C(OCc1nnc(-c2cccs2)o1)c1cccnc1Cl` stands 4.2%; under `Cc1ccc(S(=O)(=O)NNC(=O)C2COc3ccccc3O2)cc1C` (stereo not shown), 15.2%.
Under `Cc1cc(Cl)ccc1OCCCC(=O)N/N=C/c1cccc([N+](=O)[O-])c1` stands 22.2%.
Next, `O=C(Nc1ccccc1Cl)N1CCN(c2ccc3nnc(-c4ccc(F)cc4)n3n2)CC1`: -42.1%; `Cc1cc2c(cc1S(=O)(=O)N(C)C1CCCCC1)OCC(=O)N2`: 7.2%.
On to `CN(C)S(=O)(=O)c1cc(S(=O)(=O)N(C)C)c(Cl)cc1N`, for which the “hERG current change (%, negative = inhibition) at 10uM” value worked out at -8.31%.
Under `COc1ccc(-c2nnc(SCC(=O)NC3CCCCC3)o2)cc1OC` stands -9.47%.
Next, `Cc1cccc(COc2coc(CN3CCN(C(=O)c4ccco4)CC3)cc2=O)c1`: -50.7%; `CCCCOc1ccc(CSC(=N)N)cc1[N+](=O)[O-].Cl`: -64.1%; `CCN1CCCC1CNCc1ccc(Cl)cc1Cl.Cl` (stereo not shown): -64.6%.
Under `C=CCN(CC=C)c1nc2ccccc2nc1C(C#N)C(=O)OCCOC` (stereo not shown) stands -29.8%.
As to `COc1c(C)cc(C(=O)C2CCCN(Cc3cccc4nccnc34)C2)cc1C` (stereo not shown), the “hERG current change (%, negative = inhibition) at 10uM” value was -64.5%.
Under `O=S(=O)(Nc1cc(F)ccc1F)c1cccc2nsnc12` stands 11.6%.
Next, `CN(C)S(=O)(=O)c1ccc(C(=O)NCC2(N3CCCCC3)CCCCC2)cc1`: -1.46%.
Consider `O=C(OCc1cccc([N+](=O)[O-])c1)c1ccc[nH]c1=O`, for which the “hERG current change (%, negative = inhibition) at 10uM” value is 17.2%.
Next, `CC(C)(C)NC(=O)[C@@H]1C[C@@H]2CCCC[C@@H]2CN1C[C@@H](O)[C@H](Cc1ccccc1)NC(=O)[C@H](CC(N)=O)NC(=O)c1ccc2ccccc2n1`: -9.59%; `CCOC(=O)c1cnc(-n2nc(C)cc2C)nc1NC1CCCC1`: -26.2%.
Next, `O=C(CCCN1C(=O)C(c2ccccc2)Oc2cccnc21)Nc1cccc(F)c1` (stereo not shown): -50.2%; `COc1ccccc1C(c1nnnn1C(C)C)N1CCN(C(=O)c2ccco2)CC1` (stereo not shown): 1.24%; `COc1ccccc1NC(=O)N1CCN(c2ccc3nnc(-c4ccc(F)cc4)n3n2)CC1`: -68.9%.
Next, `CC(C)N(Cc1ccccc1)C(=S)Nc1ccc(F)cc1`: -3.42%.
